Key:
Assay in all cases: protein domain microarray probed with biotinylated miRNA; Domain array: 20 mM Tris-HCl pH 7.4, 200 mM KCl, 0.2 mM EDTA, 0.05% NP40, 2 ug/ul heparin, overnight 4 C. ORF array: PBS pH 7.0 with RNase inhibitor, 100 ng RNA; high values mean tight binding
Conditions in all cases: ssRNA
[1] = biological target: hnRNP-A2/B1 (Homo sapiens, UniProt P22626)
[2] = biological target: T1, DAZAP1 (Homo sapiens, UniProt Q96EP5)
T1 sequence: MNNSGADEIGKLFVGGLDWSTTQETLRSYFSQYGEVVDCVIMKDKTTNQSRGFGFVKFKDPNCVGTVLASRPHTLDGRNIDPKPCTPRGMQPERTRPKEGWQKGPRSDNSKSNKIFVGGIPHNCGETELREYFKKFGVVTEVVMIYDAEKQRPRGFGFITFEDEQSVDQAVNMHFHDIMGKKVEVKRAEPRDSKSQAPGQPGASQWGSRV

[3] = biological target: ELAVL2 (Homo sapiens, UniProt Q12926)
Chain of ELAVL2 (Q12926 20-359): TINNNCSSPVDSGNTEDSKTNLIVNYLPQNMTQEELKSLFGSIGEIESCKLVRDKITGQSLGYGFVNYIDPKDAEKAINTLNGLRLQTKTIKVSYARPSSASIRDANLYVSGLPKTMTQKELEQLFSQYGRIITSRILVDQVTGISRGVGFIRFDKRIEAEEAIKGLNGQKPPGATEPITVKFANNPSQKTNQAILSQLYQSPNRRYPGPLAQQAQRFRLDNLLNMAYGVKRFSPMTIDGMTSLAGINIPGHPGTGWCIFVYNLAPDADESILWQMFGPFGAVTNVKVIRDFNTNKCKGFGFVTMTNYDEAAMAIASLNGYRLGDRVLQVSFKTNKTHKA

[4] = biological target: T2, CPEB2 (Homo sapiens, UniProt Q7Z5Q1)
T2 sequence: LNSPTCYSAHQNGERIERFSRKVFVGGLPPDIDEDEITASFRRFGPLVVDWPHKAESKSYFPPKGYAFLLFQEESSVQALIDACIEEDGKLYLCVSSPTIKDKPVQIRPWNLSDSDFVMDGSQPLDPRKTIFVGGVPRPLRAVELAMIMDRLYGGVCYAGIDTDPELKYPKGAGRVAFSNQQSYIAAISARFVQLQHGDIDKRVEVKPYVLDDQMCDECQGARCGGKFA

[5] = biological target: hnRNP-C1/C2 (Homo sapiens, UniProt P07910)
Chain of hnRNP-C1/C2 (P07910 1-110): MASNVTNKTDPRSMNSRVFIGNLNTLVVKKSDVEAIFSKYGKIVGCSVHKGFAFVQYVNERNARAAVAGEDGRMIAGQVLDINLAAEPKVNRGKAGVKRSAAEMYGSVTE

[6] = biological target: CELF6(3) (Homo sapiens, UniProt Q96J87)
Chain of CELF6(3) (Q96J87 372-481): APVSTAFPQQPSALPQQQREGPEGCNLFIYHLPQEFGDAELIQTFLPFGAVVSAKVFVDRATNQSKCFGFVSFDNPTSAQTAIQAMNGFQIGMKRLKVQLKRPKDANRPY

[7] = biological target: T3, Matrin-3 (Homo sapiens, UniProt P43243)
T3 sequence: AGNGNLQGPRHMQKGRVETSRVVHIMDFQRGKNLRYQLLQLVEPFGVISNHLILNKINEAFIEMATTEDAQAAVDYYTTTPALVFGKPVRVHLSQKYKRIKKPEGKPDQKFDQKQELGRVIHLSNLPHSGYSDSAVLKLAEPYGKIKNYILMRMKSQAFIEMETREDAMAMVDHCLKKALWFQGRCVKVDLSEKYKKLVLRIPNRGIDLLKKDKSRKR

[8] = biological target: ZCRB1 (Homo sapiens, UniProt Q8TBF4)
Chain of ZCRB1 (Q8TBF4 1-110): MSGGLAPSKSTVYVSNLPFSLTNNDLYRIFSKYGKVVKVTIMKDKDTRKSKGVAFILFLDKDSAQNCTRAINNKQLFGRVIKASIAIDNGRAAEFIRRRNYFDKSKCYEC

[9] = biological target: PABP3 (Homo sapiens, UniProt Q9H361)
Chain of PABP3 (Q9H361 1-390): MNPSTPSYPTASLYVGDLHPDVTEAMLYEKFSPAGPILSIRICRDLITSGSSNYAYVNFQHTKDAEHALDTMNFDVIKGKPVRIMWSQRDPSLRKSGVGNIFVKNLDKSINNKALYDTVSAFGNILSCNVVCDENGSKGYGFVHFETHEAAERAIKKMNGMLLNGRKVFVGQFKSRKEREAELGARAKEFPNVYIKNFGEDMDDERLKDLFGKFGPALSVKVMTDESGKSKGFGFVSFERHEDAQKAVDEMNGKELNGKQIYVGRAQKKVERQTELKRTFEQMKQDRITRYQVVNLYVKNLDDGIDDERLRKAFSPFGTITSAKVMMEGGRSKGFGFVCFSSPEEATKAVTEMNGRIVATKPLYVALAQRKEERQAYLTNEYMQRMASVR

[10] = biological target: T4, HNRPLL (Homo sapiens, UniProt Q8WVV9)
T4 sequence: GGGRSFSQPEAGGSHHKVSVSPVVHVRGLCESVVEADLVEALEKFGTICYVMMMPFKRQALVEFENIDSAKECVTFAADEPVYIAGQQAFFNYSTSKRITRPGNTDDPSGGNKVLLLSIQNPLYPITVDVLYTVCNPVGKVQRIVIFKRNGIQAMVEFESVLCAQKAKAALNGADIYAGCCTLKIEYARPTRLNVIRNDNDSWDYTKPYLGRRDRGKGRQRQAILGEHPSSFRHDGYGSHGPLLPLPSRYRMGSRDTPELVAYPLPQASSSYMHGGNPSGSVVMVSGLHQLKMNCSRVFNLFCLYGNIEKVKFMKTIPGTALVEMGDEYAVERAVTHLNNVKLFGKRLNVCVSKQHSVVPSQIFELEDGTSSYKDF

Chain of hnRNP-A2/B1 (P22626 1-210): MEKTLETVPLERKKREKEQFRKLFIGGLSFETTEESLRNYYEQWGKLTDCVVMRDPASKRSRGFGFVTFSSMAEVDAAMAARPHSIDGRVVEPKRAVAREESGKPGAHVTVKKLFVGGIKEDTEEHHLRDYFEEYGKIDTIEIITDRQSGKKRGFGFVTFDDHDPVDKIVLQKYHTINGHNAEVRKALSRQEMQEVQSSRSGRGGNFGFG

UAGCUUAUCAGACUGAUGUUGA
binding signal [1]: 255 ± 27.4 fluorescence intensity | binding signal [2]: 717 ± 152 fluorescence intensity | binding signal [3]: 653 ± 28.8 fluorescence intensity | binding signal [4]: 118 ± 118 fluorescence intensity | binding signal [5]: 162 ± 10.4 fluorescence intensity | binding signal [6]: 42.1 ± 8.05 fluorescence intensity | binding signal [7]: 38.7 ± 15.4 fluorescence intensity | binding signal [8]: 189 ± 14.5 fluorescence intensity

UGAGGUAGUAGGUUGUAUAGUU
binding signal [1]: 1499 ± 4.81 fluorescence intensity | binding signal [2]: 1600 ± 139 fluorescence intensity | binding signal [3]: 608.35 ± 0.587 fluorescence intensity | binding signal [4]: 42.8 ± 2.43 fluorescence intensity | binding signal [5]: 244.2 ± 0.382 fluorescence intensity | binding signal [6]: 282 ± 110 fluorescence intensity | binding signal [7]: 69.3 ± 9.98 fluorescence intensity | binding signal [9]: 31.2 ± 7.62 fluorescence intensity | binding signal [8]: 602 ± 7.03 fluorescence intensity

UGAGGUAGUAGGUUGUGUGGUU
binding signal [1]: 2240 ± 7.74 fluorescence intensity | binding signal [2]: 2560 ± 130 fluorescence intensity | binding signal [3]: 1370 ± 72.6 fluorescence intensity | binding signal [4]: 108 ± 11.6 fluorescence intensity | binding signal [5]: 742.6 ± 1.1 fluorescence intensity | binding signal [6]: 653 ± 52 fluorescence intensity | binding signal [7]: 496.54 ± 0.269 fluorescence intensity | binding signal [9]: 334 ± 26 fluorescence intensity | binding signal [8]: 1440 ± 63.3 fluorescence intensity | binding signal [10]: 120 ± 20.3 fluorescence intensity

AGAGGUAGUAGGUUGCAUAGUU
binding signal [1]: 3610 ± 47.7 fluorescence intensity | binding signal [2]: 3900 ± 300 fluorescence intensity | binding signal [3]: 1660 ± 45 fluorescence intensity | binding signal [4]: 65.7 ± 16.8 fluorescence intensity | binding signal [5]: 406 ± 24 fluorescence intensity | binding signal [6]: 608 ± 73.6 fluorescence intensity | binding signal [7]: 201 ± 2.89 fluorescence intensity | binding signal [9]: 119 ± 10.5 fluorescence intensity | binding signal [8]: 1460 ± 22.6 fluorescence intensity | binding signal [10]: 123 ± 7.11 fluorescence intensity

CAGUGCAAUGAUGAAAGGGCAU
binding signal [1]: 2236 ± 9.55 fluorescence intensity | binding signal [2]: 1540 ± 260 fluorescence intensity | binding signal [3]: 965 ± 66.1 fluorescence intensity | binding signal [4]: 35.7 ± 11 fluorescence intensity | binding signal [5]: 146 ± 4.99 fluorescence intensity | binding signal [6]: 151 ± 17.8 fluorescence intensity | binding signal [7]: 116 ± 6.43 fluorescence intensity | binding signal [9]: 60.5 ± 8.1 fluorescence intensity | binding signal [8]: 824 ± 79.4 fluorescence intensity | binding signal [10]: 68.7 ± 5.11 fluorescence intensity

UGAGGUAGUAGGUUGUAUGGUU
binding signal [1]: 2642 ± 18.6 fluorescence intensity | binding signal [2]: 2980 ± 146 fluorescence intensity | binding signal [3]: 1210 ± 62.5 fluorescence intensity | binding signal [4]: 66.6 ± 14.3 fluorescence intensity | binding signal [5]: 636.15 ± 0.594 fluorescence intensity | binding signal [6]: 628 ± 29.6 fluorescence intensity | binding signal [7]: 251.8 ± 1.32 fluorescence intensity | binding signal [9]: 211 ± 6.4 fluorescence intensity | binding signal [8]: 1150 ± 9.06 fluorescence intensity | binding signal [10]: 97.4 ± 6.78 fluorescence intensity
